Screens (PubChem)
A selection: hits, their analogues and other compounds. The true share with any hit is near 17%.
TGFb inhibitor: qHTS for Inhibitors of TGF-b. HepG2 CAGA-GFP TGF-b/SMAD3 reporter, GFP fluorescence, 18 h; TGF-beta stimulated, 500 pg/mL final. Potency, µM (doses to about 46.1 µM), most hits filed as inhibitors. 410,000 compounds, 1.2% hits; also: nearly all actives have a fitted effect of over 65% in size
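Using HEPG2 CAGA-GFP reporter cells at 1000 cells/well, we pinned test compounds, stimulated with recombinant TGF-beta (500 pg/mL final) and measured total well GFP after 18 h.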
DT40 TDP1 no CPT: qHTS for Inhibitors of human tyrosyl-DNA phosphodiesterase 1 (TDP1): qHTS in cells in absence of CPT; DT40 Tdp1-/- hTDP1 cells, no CPT, ATP luminescence, 48 h; Potency, µM (doses to about 46.2 µM), actives largely listed as inhibitors; 420,000 compounds, 15% hits; also: nearly all actives have a fitted effect of over 55% in size
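Camptothecin absent (DMSO only). Human TDP1-complemented DT40 knockout cells, 400 cells/well, 37 °C for minimum 48 hr; ATP measured via CellTiter-Glo, 30 min dark incubation, luminescence.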
HepG2 viability: qHTS for Inhibitors of TGF-b: Cytotox Counterscreen | HepG2 CAGA-GFP viability, ATP luminescence, 18 h | Potency, µM (top dose mostly 46.1 µM), most hits filed as cytotoxic | 410,000 compounds, 0.76% hits
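HepG2 CAGA-GFP cells (1000/well, DMEM with 1% FBS) received compound, then TGF-beta at 500 pg/mL final, and were incubated 18 hours at 37 degrees C. Viability was read by CellTiter-Glo luminescence. Media-only wells were set as complete cell-killing and DMSO as no toxicity.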
TDP1 cell CPT: qHTS for Inhibitors of human tyrosyl-DNA phosphodiesterase 1 (TDP1): qHTS in cells in presence of CPT; chicken DT40 Tdp1-/-;hTDP1 cells + 20 nM CPT, ATP luminescence, 48 h; Potency, µM (series often up to 46.2 µM), actives largely listed as inhibitors; 420,000 compounds, 12% hits; also: nearly all actives have a fitted effect of over 55% in size
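Chicken DT40 Tdp1-/- cells stably complemented with human TDP1 were seeded at 400 cells/well in medium containing 20 nM camptothecin, exposed to pin-transferred compounds, and grown at 37 °C for at least 48 hr. Viability was read as ATP luminescence.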
HT1080-NT tox: qHTS for induction of synthetic lethality in tumor cells producing 2HG: qHTS for the HT-1080-NT fibrosarcoma cell line; HT-1080-NT fibrosarcoma viability, CellTiter-Glo ATP luminescence, 48 h; Potency, µM (titrated, usually from 46.1 µM), actives largely listed as cytotoxic; 360,000 compounds, 1.6% hits; AID 686970, 2013;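 also: NT is the 2HG producing partner of a matched IDH1 knockdown line; nearly all actives have a fitted effect of over 55% in size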
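Toxicity toward the 2HG-producing NT line was scored as %Activity, normalised to DMSO and no-cell wells, from CellTiter-Glo luminescence after 48 hours' treatment.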
HT1080 IDH1KD tx: qHTS for induction of synthetic lethality in tumor cells producing 2HG: qHTS for the HT-1080-IDH1KD cell line; HT-1080 IDH1 knockdown viability, ATP luminescence, 48 h; 360,000 compounds, 2% hits; Potency, µM (top dose mostly 46.1 µM), usual class: cytotoxic
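In this qHTS, HT-1080 cells depleted of IDH1 are exposed for 48 h at 37 °C to compound titrations. Toxicity is scored from CellTiter-Glo luminescence, with DMSO as full viability and medium alone as none.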
A number is an active result. Calls follow the shape of the dose curve; as a rule, active = well fitted curve in the direction sought with a large enough effect; inconclusive = small, poorly fitted or top-dose-only effect, or another doubt; inactive = no such curve, though single readings can be large; an effect the other way counts as inactive or inconclusive.

For O=C(NCc1ccc(F)cc1)c1ccccc1OCc1ccccc1 the results were TGFb inhibitor inactive, DT40 TDP1 no CPT inconclusive, HepG2 viability inactive, TDP1 cell CPT inactive, HT1080-NT tox inactive and HT1080 IDH1KD tx inconclusive.
`Clc1ccccc1N1CCN(c2ncnc3c2c(-c2ccccc2)cn3-c2ccccc2)CC1` gave TGFb inhibitor inactive, DT40 TDP1 no CPT 21µM, HepG2 viability inactive and TDP1 cell CPT inconclusive.
`O=C(Nc1ccc2c(c1)N(C1CCCC1)C(=O)c1ccccc1S2)c1cccc(F)c1` gave TGFb inhibitor inactive, DT40 TDP1 no CPT 18µM, HepG2 viability inactive and TDP1 cell CPT inconclusive.
`CC(C)NC(=S)NC(=O)/C=C/c1ccc(F)cc1` gave TGFb inhibitor inconclusive, DT40 TDP1 no CPT 14.6µM, HepG2 viability inactive, TDP1 cell CPT 20.6µM, HT1080-NT tox inactive and HT1080 IDH1KD tx inactive.
`CCC(C)NC(=O)c1ccc(Cn2c(=O)c3cccn3c3cccnc32)cc1` (stereo not drawn) gave TGFb inhibitor inactive, DT40 TDP1 no CPT inconclusive, HepG2 viability inactive and TDP1 cell CPT inactive.
CCOC(=O)c1c(-c2ccccc2Cl)csc1NC(=O)c1cc(S(=O)(=O)N2CCOCC2)ccc1C was read as TGFb inhibitor inactive, DT40 TDP1 no CPT 7.3µM, HepG2 viability inactive, TDP1 cell CPT 10µM, HT1080-NT tox inactive and HT1080 IDH1KD tx inactive.
Screening Cc1ccc(C(O)(COC(=O)C(C)C)COC(=O)C(C)C)c(O)c1 returned TGFb inhibitor inactive, DT40 TDP1 no CPT 3.7µM, HepG2 viability inactive, TDP1 cell CPT 4.6µM, HT1080-NT tox inactive and HT1080 IDH1KD tx inactive.
`C[C@H]1CN=C(Nc2ccccc2)N1CCCC1CCCC1` gave TGFb inhibitor inactive, DT40 TDP1 no CPT 16µM, HepG2 viability inactive, TDP1 cell CPT 18µM, HT1080-NT tox inactive and HT1080 IDH1KD tx inactive.
For COc1cccc(-n2c(=O)c3sc4ccccc4c3n(CC(=O)NC3CCCCC3)c2=O)c1 the results were TGFb inhibitor inactive, DT40 TDP1 no CPT inconclusive, HepG2 viability inactive and TDP1 cell CPT inactive.
For N#CCCn1c(=O)c(-c2ccc(F)cc2)nc2cnc(N3CCNCC3)nc21 the results were DT40 TDP1 no CPT 20.6µM and TDP1 cell CPT inconclusive.
`CC1=C(C(N)=O)C(c2cccc(O)c2)n2ncnc2N1` (stereo not drawn) gave TGFb inhibitor inactive, DT40 TDP1 no CPT inactive, HepG2 viability inactive and TDP1 cell CPT inactive.
Screening COc1ccc2oc(=O)c(-c3csc(Nc4cccc(O)c4)n3)cc2c1 returned TGFb inhibitor inconclusive, DT40 TDP1 no CPT 16µM, HepG2 viability inactive, TDP1 cell CPT inconclusive, HT1080-NT tox inconclusive and HT1080 IDH1KD tx inconclusive.
For O=C(NC1CCN(Cc2ccccc2)CC1)c1ccc2c(c1)[nH]c(=O)n2Cc1ccc(F)cc1 the results were TGFb inhibitor inconclusive, DT40 TDP1 no CPT inconclusive, HepG2 viability inactive, TDP1 cell CPT inconclusive, HT1080-NT tox 15µM and HT1080 IDH1KD tx inactive.
CCOC(=O)C1(Cc2ccc(OC)cc2)CCN(C(=O)c2cc(C)on2)CC1 was read as TGFb inhibitor inactive, DT40 TDP1 no CPT inconclusive, HepG2 viability inactive, TDP1 cell CPT inactive, HT1080-NT tox inactive and HT1080 IDH1KD tx inactive.
